Compounds with a hit are over-represented: about 2.8% of the library has one in this group of screens.
B2AR arrestin = qHTS assay of beta-arrestin-biased ligands of beta2-adrenergic receptor | Beta-2 adrenergic receptor (Homo sapiens), P07550 | beta-arrestin recruitment to beta2AR, cell-based reporter | Potency, µM (top dose mostly 46.1 µM), usual class: activators | 0.02% of 330,000 active; active means well fitted activation curve with a large enough effect; inconclusive means small, poorly fitted or top-dose-only effect; further: nearly all actives have a fitted effect of over 65% in size
DRD3 agonist = qHTS of D3 Dopamine Receptor Agonist: qHTS. D(3) dopamine receptor (Homo sapiens), P35462. max activation, %. 0.58% of 410,000 active. D3R DiscoveRx beta-arrestin cells, luminescence, 90 min; in the data active means max activation above about 30%
Target sequence (P35462 whole entry, looked up): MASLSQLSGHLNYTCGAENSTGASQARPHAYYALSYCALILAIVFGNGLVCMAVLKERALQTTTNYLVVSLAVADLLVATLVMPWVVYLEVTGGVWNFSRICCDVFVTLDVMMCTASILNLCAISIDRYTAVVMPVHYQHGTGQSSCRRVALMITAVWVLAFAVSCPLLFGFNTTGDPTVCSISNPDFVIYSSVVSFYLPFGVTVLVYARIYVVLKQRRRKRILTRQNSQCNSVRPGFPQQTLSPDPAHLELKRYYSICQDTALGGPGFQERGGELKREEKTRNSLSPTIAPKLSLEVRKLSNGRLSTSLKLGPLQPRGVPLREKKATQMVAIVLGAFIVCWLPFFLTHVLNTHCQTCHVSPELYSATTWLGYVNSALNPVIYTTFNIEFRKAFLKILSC
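Agonist mode: compounds and dopamine controls were applied to plated cells for 90 min at 37 degrees C after an overnight attachment at 1500 cells/well. Luminescent read-out followed 30 - 60 minutes at room temperature with DiscoveRx detection reagent.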
DRD3 antagonist = qHTS of D3 Dopamine Receptor Antagonist: qHTS. D(3) dopamine receptor (Homo sapiens), P35462. D3R cells, DiscoveRx beta-arrestin luminescence, antagonist mode; stronger effect = lower value. max response, negative = inhibition, %. 2.5% of 360,000 active; in the data active means max response below about -50%; inconclusive means no clear call, values can overlap the other calls
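Cells expressing the human receptor were seeded at 1500 cells/well, incubated overnight at 37 degrees C in 5% CO2, then exposed to library compounds with dopamine controls for 90 minutes at 37 degrees C before luminescent detection.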
Giardia kill = Small Molecules that selectively kill Giardia lamblia: qHTS; 0.15% of 340,000 active; Giardia lamblia trophozoite viability; activity change, % at 7.66 µM, hits read low; AID 540267, 2011; in the data active means activity change below about -80%; inconclusive means between about -30% and that limit;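 further: parasites exposed to compound for two days anaerobically before the ATP read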
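Compounds were tested on trophozoites seeded at 100 cells/well and held 48 hrs at 37 deg C anaerobically. An ATP-based luminescent kit measured the remaining live cells.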
Numbers stand for hits; n = inactive; u = inconclusive; x = not tested or not shown; ! = not active in a repeat.

SMILES	B2AR arrestin	DRD3 agonist	DRD3 antagonist	Giardia kill
CC(=O)c1c(C)[nH]c(C(=O)COC(=O)c2ccc(C)s2)c1C	n	38.7	n	n
CCc1nnc(NC(=O)c2nc(S(=O)(=O)Cc3ccc(C)cc3)ncc2Cl)s1	n	n	-50	n
c1ccc(CN2CCC(Nc3ncnc4sccc34)CC2)cc1	n	n	u	n
CC(CNC(=O)c1cccnc1)NC(=O)c1cccnc1 (stereo unspecified)	x	n	x	x
CC(C)CN(C[C@@H](OP(=O)(O)O)[C@H](Cc1ccccc1)NC(=O)O[C@H]1CCOC1)S(=O)(=O)c1ccc(N)cc1	x	n	x	x
Cc1cccc(/C=N\NC(=O)c2csnn2)c1	n	n	-91	n
O=C(O)c1ccccc1Nc1cc(Cl)c2nonc2c1[N+](=O)[O-]	n	n	n	n
CC(C)=CCC[C@](C)(O)C1CC[C@]2(C)C1[C@H](O)CC1[C@@]3(C)CC[C@H](O[C@@H]4O[C@H](CO)[C@@H](O)[C@H](O)[C@H]4O[C@@H]4O[C@H](CO)[C@@H](O)[C@H](O)[C@H]4O)C(C)(C)C3CC[C@]12C (stereo partly specified)	n	n	-61	n
COc1ccc(C(=O)OCCN2CCCCC2)cc1	n	n	-78	n
Cc1ccc2c(c1)-c1c(cnc3cc(-c4ccc(Cl)cc4)nn13)CO2	x	n	x	x
CCCc1nc2ccccc2n2c(-c3cccc(C)c3)c3c(=O)n(C)c(=O)n(C)c3c12	x	n	x	x
CCc1c(C(=O)NNC(=S)NC2CCCCC2)csc1C	n	n	n	n
COC(=O)c1[nH]c2cccc(OC)c2c1NC(=O)CCN1CCC(C)CC1	n	n	-77.1	n
CCOc1ccc(NC(=O)CSc2ncc(-c3ccc(F)cc3)n2Cc2ccco2)cc1	n	n	n	n
O=C(Nc1ccccc1)c1nc[nH]c1C(=O)NCc1ccccc1	n	n	n	n
O=C(CNC(=O)C1CCCCC1)OCC(=O)c1ccc2c(c1)CCC2	x	x	x	n
CC(=O)N1N=C(c2cccc([N+](=O)[O-])c2)OC1c1ccccc1Cl (stereo unspecified)	n	n	-60	n
CC(=O)OCC(=O)NCCCOc1cccc(CN2CCCCC2)c1	x	n	-81	n
O=C(CN1C(=O)C2CCCCC2C1=O)Nc1cccc([N+](=O)[O-])c1 (stereo unspecified)	n	n	n	n
O=C(COC(=O)c1ccc(Cl)nc1)NCc1ccc(F)cc1	n	n	-50.2	n
COc1ccc(NC(=O)NC2(C(=O)N3CCN4CCCC4C3)CCCCC2)cc1 (stereo unspecified)	n	31	n	n
COc1cc(OC)c2c(-c3ccccc3)cc(=O)oc2c1C(CCN1CCCC(C)C1)c1ccc(N(C)C)cc1 (stereo unspecified)	n	n	u	n
CNC[C@H](O)c1cccc(O)c1	x	44.6!	n	n
CCn1c(C(=O)NCc2ccccc2Br)cc2oc3ccccc3c21	x	42	x	n
CCN(C[C@H]1N[C@@](CC)(C(=O)OC)[C@H]2C(=O)N(Cc3ccccc3)C(=O)[C@@H]12)C(=O)c1ccc(C)cc1	n	55	n	n
SMILES	B2AR arrestin	DRD3 agonist	DRD3 antagonist	Giardia kill
CC(C)(C)c1ccc(Cn2nnc3c(=O)[nH]c(C4CCN(C(=O)c5ccco5)CC4)nc32)cc1	n	32	n	n
CC1=NN(C(N)=S)C(=O)C1N=Nc1ccc(F)cc1 (stereo unspecified)	2.51µM	n	n	n
CCCNC(=O)C1(C)CCN(Cc2ccc(-c3ccccc3)o2)C1 (stereo unspecified)	x	n	-79	x
Cc1oc(-c2ccc(Cl)cc2)cc1C(=O)NC1CCN(Cc2ccccc2)CC1	n	n	-65.1	n
Cc1ccc(NC(=O)/C(=C/c2cccc([N+](=O)[O-])c2)NC(=O)C2CCCCC2)cc1	n	n	n	n
CCN1C(=O)[C@H]2[C@@H](c3ccc(-c4ccc(C(C)=O)cc4)cc3)N[C@@](Cc3ccccc3)(C(=O)OC)[C@H]2C1=O	n	n	n	n
CC(O)CNCCCOc1cccc(C(F)(F)F)c1 (stereo unspecified)	n	n	-70.9	n
CCN1CCN(Cc2ccc(NC(=O)Nc3ccccc3OC)cc2)CC1	n	n	-72.4	u
O=C(NCc1cccnc1)c1ccc2sc([C@@H]3O[C@H](CO)[C@H](O)[C@H](O)[C@H]3O)nc2c1	x	n	-55.1	x
COc1ccc(CC(N)c2csc(NC(=O)Nc3ccccc3C(C)C)n2)cc1 (stereo unspecified)	x	n	-54.5	x
CC(COc1ccccc1)N1CCC(CO)(CCc2ccccc2)CC1 (stereo unspecified)	n	n	-62	n
CCc1cccc(NC(=O)CN(C)S(=O)(=O)c2cnc[nH]2)c1	n	n	-52.3	n
CN1CCOc2cc(S(=O)(=O)N3CCN(c4nc(-c5cccs5)nc5ccccc45)CC3)ccc21	x	x	x	n
CSc1ccc(CN2CCC2(C)C(=O)NC2CCc3ccccc32)cc1 (stereo unspecified)	x	n	-70	x
Cc1nc2c([nH]c3ccc(Br)cc32)s1	n	n	-101.0	n
COc1cc(OC)c(NS(=O)(=O)c2cc3c(cc2C)N(C(C)=O)CCO3)cc1Cl	x	n	x	x
O=C(Nc1ccc(F)cc1)c1cccn1-c1nnc(N2CCCCC2)s1	x	n	x	x
O=C1NC[C@@H](CCCCN2C[C@H](Cc3ccc(O)cc3)N(CC3CCCCC3)C(=O)C2=O)N(Cc2ccccc2)C1=O	x	n	-75	x
COc1ccc(CCNc2ncnc3nc[nH]c23)cc1	x	x	x	n
Cc1ccc([N+](=O)[O-])cc1NC(=O)CN1CCCCC1	n	n	-78	n
Cc1ccsc1/C=N/NC(=O)c1nnn(-c2nonc2N)c1C	n	n	n	n
COc1cc(NC(=O)CCc2c(C)nn(-c3ccc4nncn4n3)c2C)cc(OC)c1OC	x	n	x	x
CSc1ccc(OC2(C)CCN(Cc3ccc(C(C)C)cc3)C2)cc1 (stereo unspecified)	x	n	-61	x
COC(=O)[C@H]1[C@H]2C[C@H]3c4[nH]c5ccccc5c4CCN3C[C@H]2CC[C@@H]1O	n	n	-132	n
Cn1c(SCc2ccccc2F)nc2c([nH]c3ccccc32)c1=O	x	n	x	x
SMILES	B2AR arrestin	DRD3 agonist	DRD3 antagonist	Giardia kill
Oc1ccccc1C=NNC(=S)NC1CC2C=CC1C2 (stereo unspecified)	x	n	n	x
CN(Cc1ccccc1)Cc1ccccc1	x	n	x	x
CCN(Cc1nc(-c2cccc(C)c2)no1)S(=O)(=O)c1ccc(C)cc1	x	n	x	x
O=C(NCCN1CCC(n2c(=O)[nH]c3ccccc32)CC1)c1ccc(F)c(C(F)(F)F)c1	x	n	-84	x
Cc1ccnc2c1ccc1cccnc12	n	n	-95	n
COc1ccc(OCCCN(C)Cc2ccccc2)cc1	n	n	n	n
O=C(Cn1nc(-c2ccccc2)ccc1=O)NCCN1CCN(Cc2ccccc2)CC1	n	n	n	n
CCCc1cnc2c(c1SCc1cccc(F)c1)c(=O)n(C)c(=O)n2C	x	n	x	x
Cc1ccc(NC(=O)CSc2nc(=O)n(CCN3CCOCC3)c3c2CCC3)c(C)c1	x	n	x	x
Cc1ccc(NC(=O)CN2CCCCCC2)cc1Br	n	n	-85	n
CC(=O)OCON[N+]([O-])=NC1CCCCC1	x	x	x	n
O=S(=O)(c1ccc(Br)cc1)N1CCN(c2nc(-c3ccccc3)nc3ccccc23)CC1	x	x	x	n

Screening results from PubChem.
